Assay outcomes as filed in PubChem.
FH mod: Identification of activators of human fumarate hydratase by quantitative high-throughput screening | 54,000 tested, 0.22% active | FH coupled MDH/diaphorase resazurin fluorescence, 15 min | Potency, µM (top dose mostly 79.9 µM), inactives show at the top dose activity change, negative = inhibition, hits mostly inhibitors | AID 1347055, 2019; further: potency means the concentration at half of the fitted maximal effect; on the % scale 0 is the no-effect control and ±100 the full control effect; the screen sought activators but most active calls are inhibition curves; nearly all actives have a fitted effect of over 45% in size
GPR32 ag: activates human resolvin D1 receptor GPR32; activation, % at 76.9 µM; 48,000 tested, 2.5% active; CHO-K1 GPR32 beta-arrestin PathHunter luminescence, 90 min; zero percent set by DMSO-only wells; AID 1346428;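 active means activation of at least 60% and not above a set upper limit, about 1 call in 100 departs from these limits; inconclusive means activation of 40% to 60%, or above that upper limit; inactive means activation under 40%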; further: 0% is about no effect
Target sequence (O75388 whole entry, looked up): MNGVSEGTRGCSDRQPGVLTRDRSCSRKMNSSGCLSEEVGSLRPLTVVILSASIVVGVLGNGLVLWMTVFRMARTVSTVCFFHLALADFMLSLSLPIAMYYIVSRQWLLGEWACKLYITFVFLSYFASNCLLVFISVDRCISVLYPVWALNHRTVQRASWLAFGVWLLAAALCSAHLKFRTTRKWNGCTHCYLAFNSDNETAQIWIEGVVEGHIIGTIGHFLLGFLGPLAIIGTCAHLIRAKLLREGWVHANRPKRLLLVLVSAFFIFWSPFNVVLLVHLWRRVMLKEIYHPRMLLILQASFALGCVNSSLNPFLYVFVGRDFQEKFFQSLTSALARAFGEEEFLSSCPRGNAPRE
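Agonism was scored as beta-arrestin recruitment to ProLink-fused GPR32 in stably transfected CHO-K1 cells, giving a chemiluminescent beta-Gal signal; compounds were incubated 90 min at 37 °C.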
SKOV3 invasion: blocks SKOV3ip1 adhesion and invasion in omental model; SKOV3ip1-GFP adhesion/invasion on 3D omental model, fluorescence; Potency, µM (highest dose often 45.8 µM), without a hit: at the highest dose activity change, negative = inhibition, actives largely listed as inhibitors; 46,000 tested, 0.1% active; AID 1963576;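 further: potency means the concentration at half of the fitted maximal effect; plate controls were DMSO wells for no effect and tomatine positive control wells for full effect; nearly all actives have a fitted effect of over 65% in size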
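A 3D layer of primary human omental fibroblasts, mesothelial cells, fibronectin and collagen I, grown 48 hr, received SKOV3ip1-GFP cells in serum-free medium plus compounds at 0.36-46 umol/L. After 2 hr RT and 16 hr 37 C, fixed adherent GFP cells were counted; normalized to DMSO and tomatine.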
NTMT1 inhibitor: inhibitors of human N-terminal methyltransferase NTMT1 | Q9BV86 | NTMT1 MTase-Glo SAH luminescence, purified enzyme | Potency, µM (top dose mostly 114 µM), for the others: at the top dose activity change, negative = inhibition, actives largely listed as inhibitors | 59,000 tested, 2.5% active | AID 1645870;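 further: potency means the concentration at half of the fitted maximal effect; plate controls were DMSO vehicle for no effect and no enzyme for full effect; nearly all actives have a fitted effect of over 65% in size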
Target sequence (Q9BV86 whole entry, looked up): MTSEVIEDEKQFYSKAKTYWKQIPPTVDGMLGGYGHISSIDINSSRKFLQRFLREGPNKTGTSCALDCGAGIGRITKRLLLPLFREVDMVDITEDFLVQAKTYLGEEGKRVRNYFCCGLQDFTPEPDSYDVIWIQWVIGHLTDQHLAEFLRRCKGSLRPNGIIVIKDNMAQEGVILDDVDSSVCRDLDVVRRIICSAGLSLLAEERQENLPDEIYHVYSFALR
Starred values were filed as active, the others as inactive; i = inactive; ? = inconclusive; / = no result shown; ! = not confirmed by another sample; [ ] = another dose, or the depositor's remark. The list is not random: actives were taken first. Their share in the collection is about 3.8%. Unless noted, the call rests on the fitted dose curve; in most records, active means well fitted curve in the direction sought with a large enough effect; inconclusive means small, poorly fitted or top-dose-only effect, or another doubt; inactive means no such curve, though single readings can be large; an effect the other way counts as inactive or inconclusive.

SMILES	FH mod	GPR32 ag	SKOV3 invasion	NTMT1 inhibitor
Oc1c(I)cc(Cl)c2cccnc12	19%[53.3 µM]	?	/	50µM*
COc1ccc(NC(=O)CSc2ccc(-c3cccs3)nn2)cc1	-27%	112*	i	-15%
CC1=C(/C=C/C(C)=C/C=C/C(C)=C/C(=O)O)C(C)(C)CCC1	?	-7	/	79µM*!
Cc1ccc(Nc2nccc(N(C)c3ccc4c(C)n(C)nc4c3)n2)cc1S(N)(=O)=O	7%	?	35%	16µM*!
CCC(CC)C(=O)Nc1nnc2n1CCS2	-10%	-1	10%	10%
Cc1ccc(NS(=O)(=O)c2cc3c(cc2N2CCC2)NC(=O)CC3)cc1C	/	/	/	-4%
CCN(CC)c1ccc2cc(-c3nc(-c4ccccc4F)no3)c(=O)oc2c1	2%	-7	-1%	-2%
COc1cc(C2c3c(-c4c(C)cc(C)cc4O)n[nH]c3C(=O)N2CCO)cc(OC)c1OC (stereo not drawn)	-2%	?	7%	10%
Cc1ccc2c(=O)cc(C(=O)Nc3ccc(S(=O)(=O)Nc4ncccn4)cc3)oc2c1C	-16%	67*	-1%	?
CC1(C)CCC(C)(C)c2cc(C#Cc3ccc(C(=O)O)cc3)ccc21	?	/	/	-3%[57.5 µM]
COc1ccc(CCNc2oc(COc3cccc(C)c3)nc2C#N)cc1OC	?	111*	-6%	7%
COc1ccc(C(=O)NCCc2sc(-c3cccc(F)c3)nc2C)cc1	-13%	67*	5%	-7%
O=C(O)c1cc(-c2c(-c3ccccc3)nn3ccccc23)n[nH]c1=O	0%	/	/	-6%[57.5 µM]
O=C1Nc2ccccc2/C1=C/c1cc(O)ccc1O	?	/	/	40µM*
CC(C)C(=O)Oc1ccc(CO)cc1[C@H](CCN(C(C)C)C(C)C)c1ccccc1	?	/	-14%	22µM*!
Fc1cccc(NCc2cccn2-c2nnc(N3CCOCC3)s2)c1	-10%	66*	i	-3%
O=S(=O)(NCCc1nnc2ccc(SCc3ccc(C(F)(F)F)cc3)nn12)c1ccccc1	?	-16	-5%	1%
COc1ccc(C)cc1NC(=O)CSc1nc(=O)n(Cc2ccncc2)c2c1CCC2	-3%	13	0%	5%
CCc1ccc(C2CC(=O)Nc3cc4c(cc32)OCO4)cc1 (stereo not drawn)	-6%	72*	i	89µM*
COc1ccc(Cc2nc3ccccc3[nH]c2=O)cc1	4%	-2	-16%	8%
Cc1cc(-c2nnc3n2CCCCC3)c(C)n1-c1ccncc1	/	/	/	4%[57.5 µM]
CCN(CC)C(=O)CSc1nc(-c2ccccc2F)nc2c1Cc1c(CO)cnc(C)c1O2	-24%	-3	-3%	2%
Cc1ccccc1NC(=O)N1CCc2cc(S(=O)(=O)N3CCC(C)CC3)ccc21	0%	-25	6%	3%
CCOC(=O)Nc1ccc(NCc2ccc(F)cc2)nc1N	13µM*!	-2	-22%	?
Cc1cccc(NC(=O)c2ccc3[nH]c(C)cc(=O)c3c2)c1	-14%	4	0%	?
SMILES	FH mod	GPR32 ag	SKOV3 invasion	NTMT1 inhibitor
COC(=O)c1ccc(C2Nc3c(C)cc(C)cc3C3C=CCC32)cc1 (stereo not drawn)	-2%	79*	4%	34%
Fc1ccc(C(Nc2ccccc2Cl)c2nnc(-c3ccccc3Cl)o2)cc1 (stereo not drawn)	/	-9	-4%	/
O=C(Cc1ccc(Cl)c(Cl)c1)Nc1ccc(S(=O)(=O)NCc2ccco2)cc1	/	/	/	4%[57.5 µM]
Cc1ccc(S(=O)(=O)NCCc2csc3nc(-c4ccccc4C)nn23)cc1	-13%	80*	8%	-5%
Cc1cc(C)cc(-n2c(C)nc3cc(C(=O)NCc4ccc(F)cc4)ccc32)c1	-23%	22	-1%	10%
Cc1ccc(C)c(CN2C(=O)c3ccccc3S(=O)c3ccc(C(=O)N4CCC(C)CC4)cc32)c1 (stereo not drawn)	-31%	39	-4%	-2%
CCc1cnc2c(c1SC(C(C)=O)C(=O)N(C)C)c(=O)n(C)c(=O)n2C (stereo not drawn)	-3%	6	4%	25µM*
CN1CCCN(C(=O)c2cccc(-c3ccc(C=C4C(=O)Nc5ccc(Cl)cc54)o3)c2)CC1	-3%[53.3 µM]	/	18%	7.1µM*
Cc1ccc(Sc2ccc(N3CCC(C(=O)Nc4cc(C)cc(C)c4)CC3)nn2)cc1	-1%	?	-4%	14%
O=C(CC(c1cccs1)N1Cc2ccccc2C1=O)Nc1cccc(F)c1 (stereo not drawn)	3%	61*	3%	5%
CCC(=O)N1CCc2cc(Br)cc(S(=O)(=O)NCc3cccc(OC)c3)c21	0%	-3	i	-3%
CCc1ccc(CNC(=O)c2cc3ccccn3n2)cc1	-12%	3	0%	5%
O=C(CN1C(=O)C2(SCC(=O)N2c2ccccc2)c2ccccc21)NCc1ccccc1Cl (stereo not drawn)	-4%	-5	i	42%
CN(C)CC=CC(=O)Nc1cc2c(Nc3ccc(F)c(Cl)c3)ncnc2cc1O[C@H]1CCOC1	-2%[53.3 µM]	/	-8%	22µM*
CCCC(=O)n1nc(-c2cccnc2)nc1NCc1ccc(OC)cc1	-2%	-26	2%	10%
c1nc(NCc2ccc3c(c2)OCO3)c2cc(-c3ccoc3)ccc2n1	/	/	/	1%
CC1=C(C(=O)Nc2ccc(Cl)cc2)C(c2ccc(C(F)(F)F)cc2)n2nnnc2N1 (stereo not drawn)	-18%	65*	i	-6%
Cc1cccc(N2CCN(C(=O)CCCCn3c(=O)[nH]c4ccsc4c3=O)CC2)c1C	-14%	62*	17%	-1%
CCOC(=O)NNc1ccc(N(CC)CC(C)O)nn1 (stereo not drawn)	-8%[53.3 µM]	5	/	28µM*
CCOC(=O)c1ccc(-n2c(C)cc(-c3nnc4n3CCCCC4)c2C)cc1	/	/	/	2%[57.5 µM]
Cc1ccc(Cl)cc1NC(=O)c1cnc(N2CCCCC2)c2ccccc12	-19%	-12	-5%	89µM*
O=C(Cn1cnc2nc3c(cc2c1=O)CCCC3)N1CCN(c2ccccc2)CC1	-5%	-6	3%	-3%
CC1(C)C(N(O)C(=O)Nc2ccc(Cl)cc2)N(c2ccc(Cl)cc2)C(=O)N1CC(=O)NN=CC=Cc1ccc([N+](=O)[O-])o1 (stereo not drawn)	-11%[53.3 µM]	/	-8%	12%[57.5 µM]
NS(=O)(=O)c1ccc(CCNc2nccn(-c3cccc(C(F)(F)F)c3)c2=O)cc1	14%	63*	0%	7%
Cc1cccc(N2CCN(C(=O)c3cnn(-c4ccc(F)cc4F)c3C3CCN(C(=O)OC(C)(C)C)CC3)CC2)c1C	?	-17	2%	-21%
Cc1ccccc1C(=O)Nc1cccc(OCc2cc(=O)n3c4c(sc3n2)CCCC4)c1	-6%	14	-4%	-4%
